Results: PubChem BioAssay AID540276 (National Center for Advancing Translational Sciences (NCATS), 2011)
Screen size: about 300,000 compounds; about 5,400 (1.8%) were called active. Where a call stands in place of a potency, no number is given. About 28% were inconclusive and are not listed. The sample holds actives, similar compounds and a random draw of the others, so the mix is not that of the screen. Calls come from the whole dose curve; tested in HEK293 cells.

Assay: qHTS for inhibitors of binding or entry into cells for Marburg Virus
Settings: Marburg virus pseudotyped entry inhibition, cell reporter; series mostly up to 37.8 µM
Potency is the fitted concentration of half-maximal effect.

| SMILES | Potency |
| --- | --- |
| CCC(=O)Nc1cccc(NC(=O)CSc2nnc(-c3ccc(NS(C)(=O)=O)cc3)n2C)c1 | inactive |
| O=C(NCC(=O)N1CCN(c2ncc(C(F)(F)F)cc2Cl)CC1)c1ccc(Br)o1 | inactive |
| Cc1ccc(NC(=O)c2ccccn2)cc1S(=O)(=O)N1CCOCC1 | inactive |
| Cc1[nH]c(C)c(S(=O)(=O)N2CCC(C)CC2)c1C(=O)N1CCCC1 | inactive |
| CCCCn1c(N)c(N(Cc2ccccc2OC)C(=O)COc2cc(C)ccc2Cl)c(=O)[nH]c1=O | inactive |
| Cc1nc(-c2ccc([N+](=O)[O-])cc2)c(-c2ccccc2)o1 | inactive |
| CN(Cc1ccccc1)C(=O)C1CCCN(c2ncnc3c2nc2n3CCCCC2)C1 (configuration not stated) | inactive |
| CCOc1ccc(CC(=O)NCCS(=O)(=O)N2CCN(c3ccccc3)CC2)cc1 | inactive |
| CC(C)CC1C(=O)N(Cc2cn(Cc3ccco3)nn2)CCS(=O)(=O)N1Cc1ccc(-c2ccc(Cl)c(Cl)c2)cc1 (configuration not stated) | 25 µM (active) |
| c1c2c(cc3sc(N4CCCCC4)nc13)OCCO2 | 0.562 µM (active) |
| Cc1c(C(=O)NCCN2CCOCC2)sc2nc(-c3ccc(F)cc3)cn12 | inactive |
| O=C(NNC(=O)C(O)c1ccccc1)NC1CCCCC1 (configuration not stated) | inactive |
| Cc1nc2ccc(N)nc2nc1C | inactive |
| O=C(NCCc1cccc(F)c1)C1CCCN(c2nc3ccccc3s2)C1 (configuration not stated) | inactive |
| Cc1ccc(C)c(NC(=O)CN(C)C(=O)COc2ccc3ccccc3c2)c1 | inactive |
| CSCCC(NC(=O)COc1ccccc1)C(=O)N(C)CC(=O)Nc1ccc(C)cc1 (configuration not stated) | inactive |
| Cc1cc(Br)ccc1NC(=O)CN(C)C(=O)CN1C(=O)NC2(CCCC2)C1=O | inactive |
| O=C1NC(c2ccccc2)Cc2ccncc21 (configuration not stated) | inactive |
| COc1ccc(N=C2C=CC(=O)O2)cc1 | inactive |
| CN(CC(=O)Nc1ccc(C(N)=O)cc1)S(=O)(=O)c1ccc2c(c1)OCCO2 | inactive |
| CCc1c(C)sc(NC(=O)/C=C/c2ccc3c(c2)OCO3)c1C(=O)OC | inactive |
| COc1cnn(-c2ccc([N+](=O)[O-])cc2)c(=O)c1Cl | inactive |
| CC(=O)c1ccc(NC(=O)c2ccc3c(Cl)c4c(nc3c2)CCCC4)cc1 | inactive |
| CC(C)CC(=O)Nc1ccc(Cc2ccncc2)cc1 | inactive |
| CCOC(=O)N(Cc1ccccc1)C1CC1 | inactive |
| CCOc1ccc(C2NC(=S)NC3=C2CCc2ccccc23)cc1 (configuration not stated) | 7.94 µM (active) |

| SMILES | Potency |
| --- | --- |
| CCOc1ccc(NC(=O)CSc2c3c(nc4ccccc24)CCCC3)cc1 | inactive |
| Clc1ccc(CN2CCCCCC2)cc1Cl | inactive |
| O=C(c1ccc(Cl)cc1)N1N=C(c2ccccn2)CC1(O)C(F)(F)F (configuration not stated) | 7.94 µM (active) |
| O=c1[nH]c(NCCO)nnc1Cc1ccc(Cl)cc1 | inactive |
| COc1cccc(/C=N\NC(=O)C2=NNC(=O)C2C)c1O (configuration not stated) | inactive |
| CCOc1ccc(CN2CCN(Cc3ccon3)CC2CCO)cc1 (configuration not stated) | inactive |
| O=C(NCc1ccncc1)C(=O)NCC1OCCN1S(=O)(=O)c1ccc(Br)cc1 (configuration not stated) | inactive |
| CC(C)=CCCC(C)=CCN1C(=O)[C@]2(OCCC=C[C@H]2C)c2ccccc21 | inactive |
| O=C(c1cccnc1)N(Cc1ccccc1)C(=O)c1cccnc1 | inactive |
| COc1cccc(NC(=O)CCc2nnc3ccc(N4CCC(C)CC4)nn23)c1 | inactive |
| CCC(=C/c1sc2ccc3ccccc3c2[n+]1C)/C=C1\Sc2ccc3ccccc3c2N1C | 3.55 µM (active) |
| COc1ccccc1OCCNCC(O)COc1cccc2[nH]c3ccccc3c12 (configuration not stated) | 11.6 µM (active) |
| Cc1ccnc(NC(=O)c2ccoc2C)c1 | inactive |
| Cc1ccc(C(=O)Nc2ccc3c(c2)OCCO3)cc1S(=O)(=O)N1CCOCC1 | inactive |
| Cc1ccc(-c2csc(C(C#N)=C(O)CN3CCN(C(=O)c4ccco4)CC3)n2)cc1 | inactive |
| COc1cccc(CNC(=O)c2ccc3c(Cl)c4c(nc3c2)CCCC4)c1 | inactive |
| Cc1ccc(C)c(NC(=O)C(c2ccccc2)N2CCN(CC(=O)NC3CC3)CC2)c1 (configuration not stated) | inactive |
| CC(=O)N1CCOc2ccc(S(=O)(=O)N3CCC(C(=O)Nc4ccccc4F)CC3)cc21 | inactive |
| CSCCC(NC(=O)c1ccccc1)C(=O)N1CCN(Cc2ccc(Cl)cc2)CC1 (configuration not stated) | 11.2 µM (active) |
| CC(NC(=O)COC(=O)c1ccc2ccccc2n1)c1ccccc1 (configuration not stated) | inactive |
| O=[N+]([O-])c1cc2ccccc2nc1-c1ccccc1 | inactive |
| O=[N+]([O-])c1ccc2oc(-c3cccc(O)c3)nc2c1 | inactive |
| COc1cccc(-c2nnc(NC(=O)c3ccc(S(=O)(=O)N(CC(C)C)CC(C)C)cc3)o2)c1 | 1.26 µM (active) |
| Cc1cccc(C(CC(=O)NCC2(c3ccccc3)CCCC2)c2ccccc2)c1O (configuration not stated) | 10 µM (active) |
| O=C(CN1CCc2ccccc2C1)Nc1cccc(S(=O)(=O)N2CCOCC2)c1 | inactive |
| CCOc1ccc(CCNC(=O)c2ccc3c(c2)sc2nc(-c4ccc(F)cc4)cn23)cc1OCC | 2.51 µM (active) |

| SMILES | Potency |
| --- | --- |
| CC1CCCCC1NC(=O)/C(C#N)=C/C=C/c1ccccc1[N+](=O)[O-] (configuration not stated) | 2.82 µM (active) |
| CCOc1ccc(-n2c(O)c(/C=N/Nc3nnc(C)c(=O)[nH]3)c3ccccc3c2=O)cc1 | inactive |
| COc1cccc(C(=O)N2CCCC(CCC(=O)NCc3ccc(F)c(F)c3)C2)c1 (configuration not stated) | inactive |
| COC1=CC(=O)OC(c2ccc(OC)cc2)C1 (configuration not stated) | inactive |
| CCOC(=O)CN(C)Cc1c[nH]c2ccccc12 | inactive |
| CCOc1ccc(CCNC(=O)CSc2cc(=O)n(C)c3ccc(Cl)cc23)cc1OCC | inactive |
| COc1cccc(-c2nc3cc(C)ccc3o2)c1 | 6.31 µM (active) |
| O=C1NCC(Nc2ccccc2)C(=O)N1 (configuration not stated) | inactive |
| O=C(Nc1cccc2c1CCCC2)c1ccc(F)cc1 | inactive |
| Cc1ccc(CN(C(=O)c2sc3ccccc3c2Cl)C2CCS(=O)(=O)C2)cc1 (configuration not stated) | inactive |
| Clc1ccc2c(c1)C1=C(C(c3ccncc3)O2)C(c2ccc(Br)cc2)n2ncnc2N1 (configuration not stated) | 11.6 µM (active) |
| Cc1ccc2occ(/C=N/NC(=O)c3ccccc3C)c(=O)c2c1 | inactive |
| O=C(O)C[C@H](C(=O)OC[C@H]1CCCO1)N1CCOCC1 | inactive |
| COc1ccc(NC(=O)N2CCCC2C(=O)NCc2ccccc2Cl)cc1 (configuration not stated) | inactive |
| COc1ccc2[nH]c(=O)c(CN(Cc3cccnc3)S(=O)(=O)c3ccccc3F)cc2c1 | 2.82 µM (active) |
| COc1ccc(OCC(O)CNCCNc2nccc(C(F)(F)F)n2)cc1 (configuration not stated) | inactive |
| CCOC(=O)CCC(NC(=O)c1ccc(CNc2nc3cc(C(F)(F)F)ccc3nc2C(=O)OCC)cc1)C(=O)OCC (configuration not stated) | inactive |
| Nc1nc(Nc2ccccc2)nc(NCCO)c1[N+](=O)[O-] | inactive |
| CC1CCCCC12NC(=O)N(CC(=O)OCc1c(F)cccc1Cl)C2=O (configuration not stated) | inactive |
| Cc1cccc(Cn2c(SCCO)nc3c2c(=O)n(C)c(=O)n3C)c1 | inactive |
| O=C(c1ccco1)N1CCN(C(=S)Nc2cc(F)cc(F)c2)CC1 | inactive |
| C/C(=N\NC(=O)C1(C)CC1(Br)Br)c1ccc(C)cc1C (configuration not stated) | inactive |
| O=C(O)CCCc1ccccc1 | inactive |
| COc1ccc(S(=O)(=O)N2CCCCC2)cc1Br | inactive |
| Cc1ccc(CN2CCN(Cc3ccc4ncccc4c3)CC2CCO)cc1 (configuration not stated) | inactive |
| CCOc1ccc(CCNC(=O)COC(=O)C2CCN(S(=O)(=O)c3ccccc3)CC2)cc1OCC | inactive |

| SMILES | Potency |
| --- | --- |
| O=C(OCC(=O)N1CCCCCC1)c1ccc(Br)c(S(=O)(=O)N2CCOCC2)c1 | inactive |
| O=C(O)c1ccc(Cn2c(=S)[nH]c3cc(Cl)ccc3c2=O)cc1 | inactive |
| O=C(/C=C/c1cn(-c2ccccc2)nc1-c1ccc2c(c1)OCCO2)NCCCN1CCOCC1 | 3.55 µM (active) |
| N[C@@H](Cc1ccccc1)C(=O)N1CCC(C(=O)NCC(=O)Nc2ccc(F)cc2)CC1 | inactive |
| Cc1cc(NC(=O)CSc2nnc(-c3ccco3)n2N)no1 | inactive |
| N#CC1=C(SCc2ccc(C#N)cc2)N=C(N)C(c2nc(-c3ccccc3)cs2)C12CCCCC2 (configuration not stated) | 7.08 µM (active) |
| COc1cccc(/C(C)=N/Nc2ncc(Cl)cc2Cl)c1 | inactive |
| COc1ccc(C(=O)O)cc1S(=O)(=O)NC1CCN(Cc2ccccc2)CC1 | inactive |
| CC(C)Cc1nc(N2CCOCC2)c(C#N)c2c1CCC2 | inactive |
| O=C(C/C(=N\O)c1ccccc1O)C(F)F | inactive |
| Cc1ccccc1NC(=O)Cc1nnc(SCC(=O)N2CCN(c3ccccc3)CC2)n1C | inactive |
| COc1ccccc1OCC(O)CN1CCOCC1 (configuration not stated) | inactive |
| CCOC(=O)C1CCN(C(=O)CN2C(=O)c3cccnc3Oc3ccc(C)cc32)CC1 | inactive |
| Oc1ccc2ccccc2c1N=Nc1nccs1 | 3.55 µM (active) |
| CCNC(=O)CCc1nc(-c2ccc(C(C)(C)C)cc2)no1 | 8.91 µM (active) |
| Cc1cccnc1CC(C)NC(=O)c1cc(COc2cncc(Cl)c2)on1 (configuration not stated) | inactive |
| CCOc1ccc2nc(N(CCN(C)C)C(=O)c3ccc4ccccc4c3)sc2c1 | inactive |
| CC(C)Oc1ccc(S(=O)(=O)N2CCOCC2)cc1NC(=O)C1CSC2(C)CCC(=O)N12 (configuration not stated) | inactive |
| O=C(Cn1cnc2ccccc2c1=O)NNC(=O)c1ccccc1F | inactive |
| CC(=O)C1=C(C)NC(=O)NC1c1ccc2c(c1)OCO2 (configuration not stated) | inactive |
| Cc1cc(Nc2ccc(N3CCOCC3)cc2)c2cccc(C)c2n1 | 0.794 µM (active) |
| O=C1CCCCC(=O)c2ccccc2N1 | inactive |
| COc1cccc(N(C(=O)CNC(=O)c2ccco2)C(C(=O)NC2CCCCC2)c2cccnc2)c1 (configuration not stated) | inactive |
| Cc1nc2ccc(C(=O)N/N=C/c3ccc(O)cc3)cc2[nH]1 | inactive |
